# Laboratory results from PubChem BioAssay AID2284330 (EPA ToxCast).
# Inconclusive results are not listed. The source made the active and inactive calls. Rule for the calls: active = hit-call score of the fitted dose curve at least 0.9, where 1 is the maximum; inconclusive = response in the unintended direction; inactive = score below 0.9.
# System: frog Glucocorticoid Receptor (GR), gene 397897
# Assay: ATG_frGR_EcoTox2: Attagene TRANS-FACTORIAL EcoTox-2 HepG2 Assay for frog Glucocorticoid Receptor (GR)
# Experimental: ATG_EcoTox2 is a cell-based, multiplexed assay created by modifying the existing Attagene TRANS-FACTORIAL system to include a panel of nuclear receptors from some or all the following species: human (Homo sapiens), african clawed frog (Xenopus laevis), rainbow trout (Oncorhynchus mykiss), japanese medaka (Oryzias latipes), and zebrafish (Danio rerio). The ECOTOX2-FACTORIAL format uses HepG2, a human liver cell line, with measurements taken at 24 hours after chemical dosing in a 24-well plate. ATG_frGR_EcoTox2 is one of 29 assay components calculated in the ATG_EcoTox2 assay. It is designed to make measurements of mRNA induction, a form of inducible reporter, as detected with fluorescence intensity signals by Reverse transcription polymerase chain reaction (RT-PCR) and Capillary electrophoresis technology.The assay endpoint ATG_frGR_EcoTox2 was analyzed in the positive analysis fitting direction relative to DMSO as the negative control and baseline of activity. Using a type of inducible reporter, measures of mRNA for gain-of-signal activity can be used to understand the reporter gene at the transcription factor-level as they relate to the gene for glucocorticoid receptor. Furthermore, this assay endpoint can be referred to as a primary readout, because this assay has produced multiple assay endpoints where this one serves a reporter gene function. […]
# Human liver HepG2 cells are transiently transfected with multiple reporter transcription units (MRTUs) in 6-well plates using FuGene 6 reagent (Roche; 3 ml FuGene/1 mg DNA). […] A major difference between the CIS and TRANS system is that in CIS activities of endogenous TFs are measured, whereas the TRANS assay evaluates changes in activities of exogenous, chimeric NR-Gal4 proteins. […] The fragments were purified using Qiaquick PCR columns (Qiagen), analyzed on an ABI 3130xL genetic analyzer (Applied Biosystems) with peak positions identified by using a set of X-rhodamine (ROX)-labeled MapMarker1000 molecular weight standards (BioVentures). […]
row,Structure (SMILES),outcome
1,O=P(Oc1ccccc1)(Oc1ccccc1)Oc1ccccc1,inactive
2,O=S(=O)(O)C(F)(F)C(F)(F)C(F)(F)C(F)(F)C(F)(F)C(F)(F)F,inactive
3,CCCCOCN(C(=O)CCl)c1c(CC)cccc1CC,inactive
